Source: PubChem BioAssay (National Center for Advancing Translational Sciences (NCATS))
Compounds with a hit are over-represented: about 11% of the library has one in this group of screens.
HPGD block – HPGD (human) dehydrogenase inhibition. AID 894. purified HPGD, NADH fluorescence kinetic, PGE2 substrate. P15428. Potency, µM, without a hit: top-dose activity change, negative = inhibition, actives largely listed as inhibitors. 4.3% of 150,000 active; further: potency means the concentration at half of the fitted maximal effect
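20 nM HPGD preincubated 15 min at room temperature with compound in 50 mM Tris-HCl pH 8, 0.01% Tween 20. Started with 1 mM NAD+ and 30 uM prostaglandin E2; NADH fluorescence (360/450 nm) read 5 times over 30-s intervals, last minus first.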
ALOX12 inhib – 12-hLO (ALOX12) enzyme inhibition | 0.12% of 150,000 active | AID 1452 | purified 12-hLO, xylenol orange hydroperoxide absorbance | Potency, µM (series often up to 57.1 µM), inactives show at the top dose activity change, negative = inhibition, most hits filed as inhibitors; active means well fitted curve in the direction sought with a large enough effect; inconclusive means small, poorly fitted or top-dose-only effect, or another doubt; inactive means no such curve, though single readings can be large; an effect the other way counts as inactive or inconclusive; further: potency means the concentration at half of the fitted maximal effect; nearly all actives have a fitted effect of over 55% in size
Target sequence (P18054 whole entry, looked up): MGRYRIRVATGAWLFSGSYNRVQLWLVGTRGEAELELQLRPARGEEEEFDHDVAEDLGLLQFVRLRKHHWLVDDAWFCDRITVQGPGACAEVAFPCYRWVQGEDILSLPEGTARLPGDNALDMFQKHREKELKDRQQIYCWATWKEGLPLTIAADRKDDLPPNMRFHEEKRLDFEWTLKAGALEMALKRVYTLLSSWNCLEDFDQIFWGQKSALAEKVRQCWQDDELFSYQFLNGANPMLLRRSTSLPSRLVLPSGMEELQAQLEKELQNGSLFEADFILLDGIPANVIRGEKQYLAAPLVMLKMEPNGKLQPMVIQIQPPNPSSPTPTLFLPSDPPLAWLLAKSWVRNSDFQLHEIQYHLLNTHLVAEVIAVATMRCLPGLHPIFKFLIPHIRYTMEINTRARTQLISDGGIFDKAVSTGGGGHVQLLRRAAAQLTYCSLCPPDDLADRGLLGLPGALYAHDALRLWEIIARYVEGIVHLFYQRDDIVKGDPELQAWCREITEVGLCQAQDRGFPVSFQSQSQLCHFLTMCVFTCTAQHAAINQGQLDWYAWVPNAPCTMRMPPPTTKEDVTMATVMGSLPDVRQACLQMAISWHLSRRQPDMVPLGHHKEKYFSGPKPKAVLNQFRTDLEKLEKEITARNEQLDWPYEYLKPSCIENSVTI
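Hydroperoxide output read as Fe(III)-xylenol orange absorbance, 573-to-405 nm ratio, after 30 min reaction with 40 uM arachidonic acid. Enzyme: 150 nM purified human 12hLO, 15 min compound preincubation; 25 mM Hepes pH 7.0, room temperature.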
ALDH1A1 block – ALDH1A1 (human) enzyme inhibition; Purified ALDH1A1, NADH fluorescence, propionaldehyde substrate; Potency, µM (highest dose often 75.3 µM), without a hit: top-dose activity, negative = inhibition, hits mostly inhibitors; 7.3% of 220,000 active; AID 1030;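 further: potency means the concentration at half of the fitted maximal effect; plate controls were no enzyme wells and a reference inhibitor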
PNC assembly inh – blocks assembly of the perinucleolar compartment | activity change (PNC), negative = inhibition, % at 10 µM | PC3M PTB-GFP, PNC prevalence imaging, 16 h; hits give low values | AID 2417 | 3.1% of 140,000 active;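 active means readout at or below -70, meaning at least 70% loss of cells showing the perinucleolar compartment, a nuclear body marking cancer cells; inconclusive means readout between -30 and a set limit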;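 further: plate controls were DMSO wells for no effect and camptothecin positive control wells for full effect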
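PC3M cells stably expressing PTB-GFP, 750–1000 cells/well, treated 16 h at 37 °C with compound (23 nl of library stock), in duplicate. After paraformaldehyde fixation and Hoechst stain, imaged at 20x; PNC prevalence scored by image analysis.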
IMPase Li cell – membrane-permeable IMPase blocker, potentiated with lithium. CHO-M1 cells, IP1 TR-FRET (IP-One), carbachol + lithium. Potency, µM (doses to about 59.4 µM), without a hit: at the top dose activity, negative = IMPase inhibition, hits mostly inhibitors. 0.35% of 210,000 active. AID 1457; active means well fitted curve in the direction sought with a large enough effect; inconclusive means small, poorly fitted or top-dose-only effect, or another doubt; inactive means no such curve, though single readings can be large; an effect the other way counts as inactive or inconclusive;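 further: IP1 builds up when IMPase is blocked and the TR-FRET signal falls; potency means the concentration at half of the fitted maximal effect; plate controls were basal vehicle for no effect and high inhibitor control for full effect; nearly all actives have a fitted effect of over 50% in size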
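Concentration–response in CHO-M1 cells, lithium-potentiated; 30 min at 37C. IP1 detected by competitive TR-FRET after 10 min lysis at RT. Hill-fitted AC50.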
IMPase inh – membrane-permeable compound that blocks inositol monophosphatase; P97697; CHO-M1 cells, IP1 accumulation, HTRF TR-FRET ratio; inhibition (IP1 accumulation), % at 46.1 µM; 120,000 tested, under 10 active; active means well fitted curve in the direction sought with a large enough effect in the signal ratio, not every such curve was filed as active; inconclusive means small, poorly fitted or top-dose-only effect, or a change in a side signal; inactive means no such curve, though single readings can be large or run the other way; the % refers to the signal ratio;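 further: cells stimulated with carbachol in lithium chloride buffer; plate controls were DMSO basal wells for no effect and reference inhibitor wells for full effect; higher means more IMPase inhibition seen as more IP1 and lower FRET ratio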
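Carbachol-driven Gq signalling in CHO-M1 cells (2000/well) generates IP1. Compounds that block IMPase raise IP1 and so reduce the FRET signal from Eu-anti-IP1 and d2-IP1 after a 10 min room-temperature lysis.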
Numbers without * were called inactive; ? = inconclusive; · = no result shown; [ ] = remark or other dose. Unless noted, the call rests on the fitted dose curve; in most records, active means well fitted inhibition curve with a large enough effect (not every such curve was filed as active); inconclusive means small, poorly fitted or top-dose-only effect, or another doubt; inactive means no such curve, though single readings can be large or run the other way. Unless noted, on the % scale 0 is the no-effect control and ±100 the full control effect.

SMILES | HPGD block | ALOX12 inhib | ALDH1A1 block | PNC assembly inh | IMPase Li cell | IMPase inh
CC(C)Cc1cc(C(=O)Nc2cc(Cl)ccc2Cl)no1 | 14µM* | 1% | -5% | 7 | 28%[38.3 µM] | 4
Cc1cccc(NC(=S)NCc2cccn2C)c1 | -18% | -18% | -6% | ? | 10%[38.3 µM] | 3
c1csc(CNc2ncncc2-c2ccoc2)c1 | · | · | ? | · | 16% | ·
O=C(CCCCCCN1C(=O)c2ccccc2C1=O)NC1CCCCC1 | 4.5µM* | -1% | -3% | 2 | 8% | -3
Cn1cc(C=O)c2cc(F)ccc21 | · | · | 2.2µM* | · | 2% | ·
Cc1cccc(NC(=O)CSc2nc(-c3ccccc3)c(C#N)c(=O)[nH]2)c1C | -15% | -2% | -9% | 32 | 10µM* | ?
COc1ccccc1N1CCN(C(=O)CSc2nc3ncnc(N)c3[nH]2)CC1 | -12% | -3% | 28µM* | ? | 14%[38.3 µM] | -5
CC(=O)Cc1nsc(NC(=O)c2cccc(F)c2)n1 | · | · | -5% | · | -4% | ·
Fc1ccc(-c2n[nH]c(=S)n2-c2ccc3c(c2)OCCO3)cc1 | · | · | 7% | · | -3% | ·
CO[C@H]1COC(=O)C/C=C\[C@@H](C)COC(=O)[C@@H](CCSC)NC(=O)C/C=C\[C@@H]1C | · | · | 4%[13.5 µM] | · | · | ·
CN(Cc1ccncc1)C1CC(=O)N(c2ccc(F)cc2)C1=O (stereo unspecified) | · | · | 18µM* | · | 0% | ·
CCN(CC)CCn1c(-c2ccccc2)nc2c(NCc3ccccc3)nc(C)nc21 | ? | -3% | ? | · | 8% | ·
CC(=O)c1cccc(NC(=O)c2ccc3c(=O)n4c(nc3c2)CCCCC4)c1 | · | · | 5µM* | · | 5% | ·
Cc1nc(NC2CCCCC2)c2nc(-c3ccccc3)n(CCCN(C)C)c2n1 | ? | 1% | ? | · | -10% | ·
COc1ccc(C(=S)N2CCNCC2)cc1 | -5% | -2% | -1% | ? | 25%[38.3 µM] | -3
CCn1nnnc1SCC(=O)c1cc(OC)ccc1OC | -22% | -9% | 14µM* | -5 | 3%[38.3 µM] | -2
O=c1c(-c2ccc(F)cc2)nc2cnc(N3CCNCC3)nc2n1C1CC1 | · | · | ? | · | -1% | ·
Cn1cccc1/C=N/NC(=O)c1cccnc1 | -9% | 3% | -12% | ? | 2% | 6
COc1cc(OC)cc(C(=O)Nc2ccc3oc(-c4ccc(Cl)cc4)nc3c2)c1 | · | · | · | · | · | -14
O=C(OCC#CCSc1nc2ccccc2o1)c1ccco1 | -6% | -4% | 1% | -83* | 26%[38.3 µM] | -13
CC1CCCCN1S(=O)(=O)c1ccc(NC(=O)c2cccc(-n3cnnn3)c2)cc1 (stereo unspecified) | 22µM* | -3% | 25µM* | -11 | 9%[38.3 µM] | 1
Cc1ccc2oc(=O)c3c4cc(O)c(O)c(C)c4oc3c2c1 | -12% | -13% | 8% | · | -1% | ·
C[C@@H](c1ccccc1)N1C(=O)[C@H]2[C@H]3[C@H](O)[C@H](O)C/C(=N/OCc4ccccc4)[C@H]3CC[C@@H]2C1=O | · | · | 1%[13.5 µM] | · | · | ·
CCCC1(c2ccccc2)NC(=O)N(CC(=O)Nc2sc(-c3ccccc3)cc2C(=O)OCC)C1=O (stereo unspecified) | ? | -5% | ? | 19 | 2.8µM* | ?
CCc1cc(C(=O)c2ccc(C)cc2)c(NC(=O)CCl)s1 | -16% | -5% | 2.5µM* | -10 | 16% | 5
SMILES | HPGD block | ALOX12 inhib | ALDH1A1 block | PNC assembly inh | IMPase Li cell | IMPase inh
CCCS(=O)(=O)c1c(S(=O)(=O)CCC)c2cc(CC)ccn2c1C(=O)c1ccc(Cl)cc1 | · | · | · | · | · | -7
Cc1cccc(N=N/C(=C\O)C(=O)c2ccc(Br)cc2)c1 | · | · | ? | · | 14% | ·
CN(Cc1ccccc1)S(=O)(=O)c1ccc(NC(=S)NC(=O)C(C)(C)C)cc1 | -15% | 3% | 13µM* | -5 | 20% | ·
COc1ccc(Oc2nccc(-c3ccc(F)cc3)c2C#N)cc1 | -29% | -4% | 1% | -15 | 28µM* | ?
CSc1ccc(C(=O)C2CCCN(C(=O)c3csc(C(C)=O)c3)C2)cc1 (stereo unspecified) | · | · | 2µM* | · | 15% | ·
COc1cc(C2C(C(=O)OCC(C)C)=C(C)N=C3SCCC(=O)N32)ccc1OCc1ccccc1 (stereo unspecified) | · | · | · | · | · | 1
COc1cccc2sc(Nc3nnc(-c4ccccc4Cl)o3)nc12 | -20% | 0% | ? | ? | -2% | -10
Cc1cc(C)c(NC(=O)CCN2CCCCC2)c(C)c1 | · | · | · | · | · | -5
CC(C)NC(=O)N1CCC2(CC1)CCN(C(=O)c1csnn1)CC2 | -1% | -2% | 2% | · | -1% | ·
O=C(O)CSc1c(-c2ccccc2)[nH]c2ccccc12 | -16% | -2% | ? | -85* | -2% | ·
COc1cc(C2Nc3c(F)cccc3C3C=CCC32)cc(Br)c1OC (stereo unspecified) | · | · | 25µM* | · | 8% | ·
CC(=O)N1CCC(=NNS(=O)(=O)c2ccc(C)c([N+](=O)[O-])c2)CC1 | -1% | 0% | 10µM* | -20 | -10%[38.3 µM] | -4
O=C1C(Nc2ccccc2)=C(N2CCCCC2)C(=O)c2ccccc21 | -1% | 0% | 20µM* | 61 | 4%[38.3 µM] | -5
C=C(C)CNC(=S)N/N=C/c1c(F)cccc1F | · | · | ? | · | 2% | ·
COC(=O)c1cn(C(=O)c2ccccc2)c2ccccc12 | · | · | 6.3µM* | · | 14% | ·
Cc1ccc(C2(C)NC(=O)N(CC(=O)Nc3cccnc3Cl)C2=O)cc1 (stereo unspecified) | · | · | 3.2µM* | · | ? | ·
O=C(OC[C@@H]1O[C@@](O)(COC(=O)c2cccnc2)[C@H](OC(=O)c2cccnc2)[C@H]1OC(=O)c1cccnc1)c1cccnc1 | -10% | 1%[0.00818 µM] | 5% | · | 0% | ·
CO/N=C\Cc1oc(=O)c(NC(=O)c2ccccc2)cc1C(=O)OC | -11% | -9% | 22µM* | -7 | 5%[38.3 µM] | 0
FC(F)(F)c1ccc(Cl)c(N/N=C/c2ccc(N3CCOCC3)s2)c1 | ? | -28% | 4.5µM* | -3 | 11% | ·
O=C(CCN1C(=O)C2C3C=CC(C3)C2C1=O)NCCc1ccccc1Cl (stereo unspecified) | -13% | 6% | 8.9µM* | 16 | 19%[38.3 µM] | 0
CN(C)c1ncc2nc(-c3ccc(Cl)cc3)c(=O)n(C)c2n1 | · | · | ? | · | -1% | ·
CC(=Nc1ccccc1)C1=C(O)COC1=O | -9% | ? | 5.6µM* | 47 | -2%[38.3 µM] | 3
COCCn1nnnc1CN1CCSCC1 | · | · | 6% | · | 5% | ·
